Only some compounds are listed: those with a hit (about 2.2% of all), similar ones and a draw of the others.
EWS-Fli inh – EWS/Fli-driven NR0B1 reporter inhibitors, primary screen, A673 cells, NR0B1 luciferase, luminescence, MLPCN library. viability-normalised. actives 0.67% (n = 350,000). inhibition, % at 12.6 µM;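 active = mean inhibition of at least 50% after viability correction, with every replicate also passing that limit; inconclusive = mean reaches 50% but only one of two replicates passes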;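 note: firefly luciferase signal divided by Alamar Blue viability fluorescence both relative to DMSO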
Shn3 3UTR inh – reduction of Shn3 3'UTR firefly luciferase signal, primary screen, Schnurri-3 inhibitor project, cell-based, Clone20 osteoblasts, set 2; Clone20 osteoblast Shn3 3'UTR firefly luciferase, 24 h; actives 0.52% (n = 360,000); inhibition, % at 12.5 µM;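 active = mean inhibition of at least 75% with every replicate also reaching 75%; inconclusive = mean inhibition at least 75% but some replicate below; inactive = mean inhibition below 75%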;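 note: 0% = median of neutral control wells and 100% = pilot-screen positive control compound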
TRPM1 prom inh – inhibitors of MITF-dependent TRPM1 promoter reporter, primary screen, cell-based, SK-MEL-5, single point, luciferase; SK-MEL-5 TRPM1 promoter luciferase, 24 h; AID 488899, 2010; inhibition, % at 12.5 µM; actives 0.83% (n = 330,000);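 active = mean inhibition across replicates of 60% or more, whatever share of single replicates reaches that level; inconclusive = some that reach 60%, reason not given; inactive = mean inhibition across replicates below 60%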
PAX8 inh HTS – inhibitors of PAX8-driven TPO luciferase reporter, primary screen, RMG-I cells, single concentration; inhibition, % at 12.6 µM; AID 652154, 2013; actives 1.2% (n = 360,000); SteadyGlo, 24 h;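 active = mean replicate inhibition at least 60% with every replicate also reaching 60%; inconclusive = only one of the two criteria is met; inactive = mean below 60% and not all replicates reaching 60%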;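 note: luciferase light reporting Pax8 driven TPO promoter activity; plate controls were median of neutral control wells for no effect and mitoxantrone controls for full effect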
LGR2 antag – inhibitors of bursicon-induced LGR2 CRE-luciferase signal, primary screen, cell-based, HEK293, CRE-luciferase reporter, bursicon stimulation; Drosophila bursicon receptor LGR2 (rickets); bursicon-stimulated, 4 h; inhibition, % at 9.99 µM; actives 0.35% (n = 380,000); AID 720647, 2013;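 active = drop in luminescence signal, shown as inhibition above about 50% in the replicate tests, limit read from the data, passing the limit was not always enough; inconclusive = probably only some replicates passing the limit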;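 note: agonist challenge used bursicon conditioned medium at about half maximal strength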
LMP1 NFkB inh – EBV LMP1-driven NF-kappaB luciferase reporter inhibitors, primary screen, cell-based, luminescence, single point. LMP1-induced NF-kappaB luciferase reporter cells. inhibition, % at 12.5 µM. actives 0.69% (n = 350,000); in the data active = inhibition above about 41%; inconclusive = no clear call, values can overlap the other calls;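 note: 0% = neutral control wells and 100% = reference inhibitor control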
* marks the source's active call; other numbers are inactive results; ? = inconclusive; . = not tested or not shown.

SMILES	EWS-Fli inh	Shn3 3UTR inh	TRPM1 prom inh	PAX8 inh HTS	LGR2 antag	LMP1 NFkB inh
c1ccc2c(-c3[nH]ncc3CNCCCn3ncc4ccccc43)cccc2c1	7	90*	12	19	-14	11
C[C@H](CO)N1C[C@H](C)[C@H](CN(C)Cc2ccc(C(F)(F)F)cc2)OCCCC[C@H](C)Oc2ccc(NS(=O)(=O)c3ccccc3)cc2C1=O	10	.	.	99*	17	.
O=C(O)COc1ccc(-c2nccc(-c3ccccn3)n2)cc1	53*	21	45	-2	-20	11
CN(C)CCCNC(=O)/C(=C\c1ccc(-c2cccc([N+](=O)[O-])c2)o1)NC(=O)c1ccccc1	12	9	-22	-8	-2	3
Cc1nn(C)c(C(=O)NCc2ccc(Cl)cc2)c1Cl	.	86*	10	-13	-2	22
COc1ccc2c3c(n(C)c2c1)[C@@H](CO)N(C(C)=O)CC31CCN(C(=O)Nc2ccc(F)cc2)CC1	21	.	.	.	2	.
C[N+](C)(C)CCN(Cc1ccc(Cl)cc1)c1ccccn1	.	7	2	42	.	-2
Cc1ccc(S(=O)(=O)NCc2ccc(C(=O)N3CCN(c4ccc([N+](=O)[O-])cc4)CC3)cc2)cc1	21	90*	52	88*	25	20
O=C(/C=C/c1ccc([N+](=O)[O-])s1)N1CCN(c2ccccc2)CC1	27	-4	50	-5	7	-13
CC(C)(C)NC(=S)N1CCC(C(=O)c2ccc(F)cc2)CC1	18	16	10	-93	-8	4
CCN=C1S/C(=C\c2cc(OCC)c(O)cc2Br)C(=O)N1CC	.	13	-15	7	-26	54*
Cc1ccc2sc(N(CCCN(C)C)C(=O)CCS(=O)(=O)c3ccccc3)nc2c1C	.	57	33	81*	5	8
COc1ccc(S(=O)(=O)Nc2ccc3c(c2)C(=O)N([C@H](C)CO)C[C@@H](C)[C@H](CN(C)Cc2ccccc2)OCCCC[C@H](C)O3)cc1	3	.	.	-6	10	.
CCCCN1CC(COCc2ccccc2)Oc2cccc(OCCN3C(=O)[C@@H]4[C@H](C3=O)C3C=C[C@H]4C3)c2S1(=O)=O (stereo partly specified)	20	53	11	85*	.	10
O=C(Nc1ccc2c(c1)[C@H]1C[C@@H](CC(=O)N3CCCCC3)O[C@H](CO)[C@H]1O2)NC1CCCCC1	-5	.	.	-1	1	.
Cc1ccc(CN2CCc3[nH]c(=S)[nH]c(=O)c3C2)cc1	-4	1	11	16	10	-11
O=C(O)C[C@H]1CC[C@@H](NC(=O)Nc2ccccc2)[C@@H](CO)O1	5	.	.	11	-3	.
CC(C)C(=O)NC(c1cccc([N+](=O)[O-])c1)c1ccc2cccnc2c1O (stereo unspecified)	33	89*	62*	78*	11	52*
C[C@@H]1CN([C@H](C)CO)C(=O)c2cccc(NC(=O)CCCCCC(=O)Nc3ccccc3N)c2O[C@H]1CN(C)C(=O)Nc1ccc(F)cc1	.	.	.	-22	-5	.
Cc1sc2nc(SCC(=O)OC(C)C)n(C)c(=O)c2c1C	.	7	6	8	.	47*
CN(CCc1cn[nH]c1)Cc1nc(C(c2ccccc2)c2ccccc2)no1	8	-14	6	144*	-17	0
CN(C)Cc1cc(C(C)(C)C)cc(N2CCOCC2)c1O	3	-60	10	12	-4	68*
COc1ccc(/C=N/Nc2nncc3ccccc23)cc1	67*	12	5	6	-61	-4
C[C@H]1CCCCO[C@@H](CN(C)Cc2ccccc2)[C@@H](C)CN([C@@H](C)CO)C(=O)c2cc(NS(=O)(=O)c3ccccc3)ccc2O1	11	.	.	7	-2	.
COCC(=O)N1CC2(C1)[C@@H](c1ccccc1)[C@@H](CO)N2C(=O)c1ccccc1	.	.	.	.	6	.
SMILES	EWS-Fli inh	Shn3 3UTR inh	TRPM1 prom inh	PAX8 inh HTS	LGR2 antag	LMP1 NFkB inh
OCCNc1nc(Nc2ccc(Cl)cc2)nc(N2CCCC2)n1	-9	87*	2	-2	5	2
CC(=O)c1c(C)[nH]c(C(=O)Nc2nc(-c3ccc(-c4ccccc4)cc3)cs2)c1C	2	42	-5	-34	91*	23
CC(/C=N/NC(=O)CSc1nc(C)cc(C)n1)=C\c1ccccc1	.	8	-14	-5	-14	-1
C[C@@H]1CN([C@@H](C)CO)C(=O)c2cccc(NS(=O)(=O)c3cn(C)cn3)c2O[C@H]1CN(C)C(=O)Nc1ccc2c(c1)OCO2	-109	.	.	.	-2	.
COc1ccccc1[C@]1(C)ON(c2ccccc2C(F)(F)F)C1=O	1	-5	59	48	37	73*
CCCOc1ccc2cc(-c3ccccn3)c(=O)oc2c1	77*	60	51	74*	88*	61*
C#CCOCCOCCOCCNc1nc(N2CCN(C(=O)CCCCCCCCCCNC(=O)[C@H](CCCCN)n3cc(C[C@@H](C)CC)nn3)CC2)nc(N2CCN(C(=O)CCCCCCCCCCNC(=O)[C@H](CCCCN)n3cc(C[C@@H](C)CC)nn3)CC2)n1	.	-16	41	.	.	16
COc1cc2c(cc1OC)C(C)N(C(=O)c1nccnc1C(=O)O)CC2 (stereo unspecified)	1	.	6	11	-4	-5
CC(=O)OCC1OC(n2cc(F)c(=O)[nH]c2=O)C(OC(C)=O)C1OC(C)=O (stereo unspecified)	5	29	-9	16	3	3
Cc1nc2c(=O)n(C)c(=O)n(C)c2nc1Cl	59*	97*	43	111*	-23	-32
Clc1ccc2nc(-c3ccc4c(c3)OCO4)cn2c1	46	-3	41	17	86*	60*
CCOc1ccc(OCc2ccc(C(=O)N/N=C(\C)c3ccccn3)cc2)cc1	0	92*	23	21	-20	23
CCCNC(=O)C[C@@H]1CC[C@@H]2[C@H](COc3ccc(NC(=O)c4cccc(Cl)c4)cc3C(=O)N2C)O1	0	.	.	5	-4	.
CCOC(=O)C1=C(C)N=c2s/c(=C\c3ccc(O)c([N+](=O)[O-])c3)c(=O)n2C1c1ccccc1OC (stereo unspecified)	16	7	12	-8	0	4
COc1ccc(NC(=O)c2ccc(-c3csc(C)n3)cc2)cc1	-98	-65	-25	2	-43	2
NC(=O)NCC#Cc1ccc2c(c1)[C@]1(C(=O)N2)[C@H](c2ccc(O)cc2)N2[C@H](c3ccccc3)[C@H](c3ccccc3)OC(=O)[C@H]2[C@@H]1C(N)=O	-1	.	.	4	.	.

Source: PubChem BioAssay
